We go through six compounds from PubChem BioAssay (NCATS).

SMILES strings stand for the structures. Results filed as inconclusive are left out. Active and inactive are the calls of the source. Unless noted, calls come from the whole dose curve; as a rule, active = well fitted curve in the direction sought with a large enough effect; inconclusive = small, poorly fitted or top-dose-only effect, or another doubt; inactive = no such curve, though single readings can be large; an effect the other way counts as inactive or inconclusive.

The target of assay [1] is Lysosomal acid glucosylceramidase (Homo sapiens) (UniProt P04062). The experiment in a line: Glucocerebrosidase-p2 (AID 348; in the data active = potency below about 10 µM; note: potency is the fitted concentration of half-maximal effect). The conditions noted are these: purified GBA, blue fluorogenic substrate, 40 min. Summed up: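 Normal human glucocerebrosidase (0.2 nM) with blue fluorogenic substrate (80 uM final) in citrate/phosphate pH 5.9 with 10mM sodium taurocholate, 0.01% tween-20; 40 min RT, NaOH/glycine stop; fluorescence Ex 365/Em 440; AC50 from a titration from 0.6 nM upwards.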

Assay [2] can be described thus: AP1 Signaling Pathway (AID 357; active = well fitted curve in either direction with a large enough effect, not every such curve was filed as active;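 note: ME-180 reporter cells stimulated with EGF at its EC50 level; % is set by controls: 0 for no effect and ±100 for the full control effect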). Particulars: ME-180 AP-1-bla reporter, EGF-induced, beta-lactamase ratio, 5 h; at 7.69 µM (top of the series) unless noted. Summed up:
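Cells are seeded overnight, exposed to compound titrations and an EC50 level of EGF for 5 hours at 37 °C, then loaded with CCF4 dye for 2.5 hours. Beta-lactamase activity under the AP-1 element is read as a blue/green ratio.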

A short description of assay [3]: Stat Signaling Pathway (AID 446; active = well fitted curve in either direction with a large enough effect, not every such curve was filed as active;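 note: ME-180 cervical cancer cells given 40 pM IL-6 alongside compound; SIE-controlled beta-lactamase reporter measured as 460/530 nm FRET emission ratio; % is set by controls: 0 for no effect and ±100 for the full control effect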). Particulars: ME-180 (cervical carcinoma) SIE beta-lactamase reporter, IL-6 stimulated, 5 h; at 7.69 µM (top of the series) unless noted. A digest of the protocol:
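Compound effects on IL-6-induced STAT reporter activity were measured in ME-180 cells. After overnight culture, cells were co-treated with 40 pM IL-6 for 5 hrs before beta-lactamase substrate loading at room temperature.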

Assay [4] has as its target Glucocorticoid receptor (Homo sapiens) (UniProt P04150). In words: GR-GFP Redistribution (AID 450;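 active = compounds whose dose series gives a full or clear partial fitted curve of increased nuclear translocation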; note: potency is the fitted concentration of half-maximal effect). Particulars: U2OS GR-GFP nuclear translocation, laser cytometry, 2 h.
Assay [5] shares this target. The experiment in a line: GR-EFC Redistribution (AID 451; calls by dose curve; note: potency is the fitted concentration of half-maximal effect). Particulars: CHO-K1 GR-EFC translocation, beta-gal luminescence, 2 h. A digest of the protocol:
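CHO-K1 cells stably expressing nuclear-localized β-gal enzyme acceptor and GR fused C-terminally to the enzyme donor fragment; ligand-driven nuclear translocation restores β-gal by complementation. Compounds titrated up to 46 uM final, 2 h at 37 °C; luminescence read.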

In assay [6] the target is Mitogen-activated protein kinase 10 (Mus musculus) (UniProt Q61831). In words: JNK3 AlphaScreen Assay (AID 530; active = well fitted curve in either direction with a large enough effect, not every such curve was filed as active;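 note: kinase came from lysate of stimulated human HepG2 cells; % is set by controls: 0 for no effect and ±100 for the full control effect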). Particulars: JNK3 lysate, c-Jun phosphorylation; series mostly up to 57.1 µM. Summed up: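 Biotinylated GST-cJun(1-79) served as substrate for JNK3 in HepG2 lysates stimulated with IL-1beta and TNF-alpha. ATP was 10 uM final, pH 7.6. Ser73 phosphorylation was quantified by AlphaScreen (680 nm excitation).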

Assay [7] in a line: qHTS Assay for Lipid Storage Modulators (AID 1519; calls by dose curve). The conditions noted are these: Drosophila S3 cells, BODIPY lipid droplet/cell ratio, laser cytometry, cells loaded with oleic acid; for activity change, negative = inhibition: at 57.5 µM (top of the series). Summed up: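 Cells seeded at 5,000 per well were treated with compounds over a concentration series and loaded with oleic acid (400 uM, as added). Lipid droplet fluorescence (488 nm excitation, 500-530 nm channel) was read by laser-scanning cytometry and normalized to 20 uM Triacsin C.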
Background: In qHTS, concentration-response curves come from the screen itself.

Assay [8] deals with Dual specificity protein kinase CLK4 (Homo sapiens) (UniProt Q9HAZ1). In words: qHTS Assay for Inhibitors of CDC-like Kinase 4 (ADP-FP Assay) (AID 1795).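 Note: recombinant human CLK4 phosphorylating RS repeat peptide at 1 µM ATP; % is set by controls: 0 for no effect and ±100 for the full control effect; nearly all actives have a fitted effect of over 60% in size.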 Particulars: Transcreener ADP fluorescence polarization; series mostly up to 50 µM. A digest of the protocol:
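FP readout: Orange Transcreener ADP2 tracer (4 nM) plus ADP antibody, read after 30 min at room temperature. Kinase step: 6.25 nM Clk4, 100 uM RS peptide, 1 uM ATP, pH 7.5, 1 h.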

Assay [9] deals with Ubiquitin carboxyl-terminal hydrolase 1 (Homo sapiens) (UniProt O94782). The experiment in a line: Inhibitors of USP1/UAF1: Pilot qHTS (AID 504865).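 Note: rhodamine fluorescence freed from ubiquitin-rhodamine substrate followed over time; top concentration of the series differs between compounds; % is set by controls: 0 for no effect and ±100 for the full control effect; nearly all actives have a fitted effect of over 35% in size.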 Particulars: purified USP1/UAF1, Ub-rhodamine cleavage fluorescence; series mostly up to 54.9 µM. Summed up:
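1nM USP1/UAF1 + cpd, 15 min RT; start w/ Ub-Rho 150nM final; kinetic FL 480/540 nm, 6 reads q60 s. Buffer 50mM HEPES pH 7.8, 0.5mM EDTA, 1mM TCEP, 0.01% Tween-20, 0.1 mg/ml BSA.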

Assay [10] in a line: Primary qHTS for small molecule stabilizers of the endoplasmic reticulum resident proteome: Secreted ER Calcium Modulated Protein (SERCaMP) assay (AID 1508630). Note: % is set by controls: 0 for no effect and ±100 for the full control effect. The conditions noted are these: SH-SY5Y GLuc-SERCaMP (Gaussia luciferase released on ER calcium loss) secretion, thapsigargin, luminescence; series mostly up to 38.4 µM. A digest of the protocol:
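The SH-SY5Y reporter protocol was run at 3 concentrations up to 38.3 uM (primary) or 11 concentrations (follow-up): 16 h compound, 100 nM thapsigargin for 4 h, then extracellular luciferase luminescence.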

The nature of assay [11]: NFAT Signaling Pathway (AID 444; active = well fitted curve in either direction with a large enough effect, not every such curve was filed as active). The conditions noted are these: Jurkat NFAT-bla M1, carbachol, beta-lactamase ratio, 5 h; at 7.69 µM (top of the series) unless noted. Summed up: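 Jurkat cells carrying an NFAT-driven β-lactamase reporter and co-transfected muscarinic M1 receptor were treated with compound plus carbachol (1 uM final, an EC50 level) for 5 h at 37 °C. CCF4 loading followed for 1 h at RT; 460/530 nm ratio gave %activity.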

In assay [12] the target is 3',5'-cyclic-AMP phosphodiesterase 4B (Homo sapiens) (UniProt Q07343). In words: qHTS Assay for Inhibitors of PDE-IV (AID 607; active = well fitted activation curve with a large enough effect in the main read-out, with a control signal flat, not every such curve was filed as active; note: % of control where 0% means no effect). Particulars: HEK293 ACTOne CNG channel cells, membrane potential fluorescence; series mostly up to 22.9 µM. Summed up: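 ACTOne HEK293 cells carry a modified cAMP-gated CNG channel and express endogenous PDE4; plated 1000 cells/well, compounds up to 22.9 uM final. Membrane-potential dye fluorescence (ex 535/em 590) was read; parental cells received 10 uM forskolin + 100 uM RO 20-1724.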

Assay [13] addresses Cytochrome P450 1A2 (Homo sapiens) (UniProt P05177). The experiment in a line: p450-cyp1a2 (AID 410; calls by dose curve; note: potency is the fitted concentration of half-maximal effect). Particulars: recombinant CYP1A2, luciferin-ME demethylation, luminescence; series mostly up to 57 µM. A digest of the protocol:
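20nM CYP1A2, 100uM Luciferin-ME (=Km), 100mM KPO4; cpd 10 min RT; +NADPH regen, 60 min RT; stop/detect 20 min; luminescence. Normalized to furafylline 57 uM = full inhibition.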

Assay [14] addresses Cytochrome P450 3A4 (Homo sapiens) (UniProt P08684). In words: qHTS Assay for Inhibitors and Substrates of Cytochrome P450 3A4 (AID 884). Note: nearly all actives have a fitted effect of over 50% in size. Note: potency is the fitted concentration of half-maximal effect. The conditions noted are these: recombinant CYP3A4, Luciferin-PPXE luminescence; series mostly up to 57.1 µM. Summed up: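 Luminescent readout of luciferin produced by CYP3A4 (20 nM) dealkylation of Luciferin-PPXE, 25 uM (its KM). NADPH-driven reaction ran 60 min at RT after 10 min compound preincubation; data scaled to 57 uM ketoconazole as 100% inhibition.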

The target is the same in assay [15]. In words: qHTS Assay for Activators of Cytochrome P450 3A4 (AID 885). Note: nearly all actives have a fitted effect of over 65% in size. The conditions noted are these: recombinant CYP3A4, Luciferin-PPXE luminescence, 60 min; series mostly up to 57.1 µM. A digest of the protocol:
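CYP3A4 activity: Luciferin-PPXE O-dealkylation, 25uM substrate, 200mM KPO4, RT throughout. Read-out is luciferase luminescence; higher values reflect activation.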

Assay [16] has as its target Cytochrome P450 2C19 (Homo sapiens) (UniProt P33261). In words: qHTS Assay for Inhibitors and Substrates of Cytochrome P450 2C19 (AID 899). Note: potency is the fitted concentration of half-maximal effect; nearly all actives have a fitted effect of over 60% in size. The conditions noted are these: recombinant CYP2C19, luciferin-H EGE luminescence; series mostly up to 57.1 µM. A digest of the protocol: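 Human CYP2C19 (5nM) with Luciferin-H EGE at 10uM (its KM) in 50mM KPO4 was preincubated with compound for 10 min at 37C. NADPH regeneration started a 60 min 37C reaction. Luciferin was read by luminescence, normalized to 57uM ketoconazole.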

The nature of assay [17]: Confirmation and Secondary Assay for Modulators of Hemoglobin Beta Chain Splicing at IVS2 654 locus (AID 910).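 Note: per-well total GFP intensity by laser scanning cytometry after 2-day treatment; % of control where 0% means no effect.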 Particulars: HeLa EGFP-654 splicing reporter, GFP fluorescence, 48 h; series mostly up to 38.3 µM. Summed up: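 HeLa cells stably carrying EGFP interrupted by mutant beta-globin IVS2-654 intron (CMV-driven) were treated with compound for 2 days at 37C; corrected splicing was scored as total peak GFP intensity per well (488 nm excitation, 500-520 nm emission).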

Assay [18] is described as follows: Confirmation and Secondary Assay for Modulators of Hemoglobin Beta Chain Splicing at IVS2 705 locus (AID 930).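 Note: HeLa cells stably expressing the EGFP-705 splicing reporter; GFP fluorescence per well restored by corrected splicing of the IVS2-705 intron in EGFP; % of control where 0% means no effect.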 Particulars: HeLa EGFP-705 splicing reporter, GFP fluorescence, 48 h; series mostly up to 38.3 µM. A digest of the protocol:
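Assay measures total GFP intensity per well in HeLa EGFP-705 cells after 2 days with compound; mis-splicing normally truncates EGFP, so fluorescence indicates corrected splicing.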

The mark [19] stands for this setting: measured here: cell count channel max response.
Where [20] appears, read: measured here: lipid channel max response.

Sequence of Glucocorticoid receptor (Homo sapiens) (P04150 whole entry, looked up): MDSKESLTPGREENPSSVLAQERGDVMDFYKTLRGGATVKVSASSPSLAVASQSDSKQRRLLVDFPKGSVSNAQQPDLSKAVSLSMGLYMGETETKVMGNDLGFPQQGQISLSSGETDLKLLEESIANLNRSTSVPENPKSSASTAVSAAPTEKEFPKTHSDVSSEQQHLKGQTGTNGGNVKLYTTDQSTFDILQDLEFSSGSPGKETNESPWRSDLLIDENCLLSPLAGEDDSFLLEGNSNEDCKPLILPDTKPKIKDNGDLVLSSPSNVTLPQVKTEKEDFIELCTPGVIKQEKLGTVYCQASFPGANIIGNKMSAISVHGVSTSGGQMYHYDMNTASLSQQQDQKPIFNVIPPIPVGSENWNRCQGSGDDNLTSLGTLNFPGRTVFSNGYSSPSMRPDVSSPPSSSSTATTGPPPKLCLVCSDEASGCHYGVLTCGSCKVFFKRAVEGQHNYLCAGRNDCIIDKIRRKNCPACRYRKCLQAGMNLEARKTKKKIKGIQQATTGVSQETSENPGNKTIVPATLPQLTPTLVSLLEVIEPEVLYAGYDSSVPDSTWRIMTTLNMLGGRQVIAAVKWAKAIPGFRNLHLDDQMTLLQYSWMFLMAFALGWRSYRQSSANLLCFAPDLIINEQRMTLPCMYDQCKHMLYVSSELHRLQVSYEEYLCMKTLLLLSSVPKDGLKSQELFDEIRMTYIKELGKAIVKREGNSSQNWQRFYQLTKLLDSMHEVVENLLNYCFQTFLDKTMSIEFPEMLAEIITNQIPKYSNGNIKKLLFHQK
Sequence of Ubiquitin carboxyl-terminal hydrolase 1 (Homo sapiens) (O94782 whole entry, looked up): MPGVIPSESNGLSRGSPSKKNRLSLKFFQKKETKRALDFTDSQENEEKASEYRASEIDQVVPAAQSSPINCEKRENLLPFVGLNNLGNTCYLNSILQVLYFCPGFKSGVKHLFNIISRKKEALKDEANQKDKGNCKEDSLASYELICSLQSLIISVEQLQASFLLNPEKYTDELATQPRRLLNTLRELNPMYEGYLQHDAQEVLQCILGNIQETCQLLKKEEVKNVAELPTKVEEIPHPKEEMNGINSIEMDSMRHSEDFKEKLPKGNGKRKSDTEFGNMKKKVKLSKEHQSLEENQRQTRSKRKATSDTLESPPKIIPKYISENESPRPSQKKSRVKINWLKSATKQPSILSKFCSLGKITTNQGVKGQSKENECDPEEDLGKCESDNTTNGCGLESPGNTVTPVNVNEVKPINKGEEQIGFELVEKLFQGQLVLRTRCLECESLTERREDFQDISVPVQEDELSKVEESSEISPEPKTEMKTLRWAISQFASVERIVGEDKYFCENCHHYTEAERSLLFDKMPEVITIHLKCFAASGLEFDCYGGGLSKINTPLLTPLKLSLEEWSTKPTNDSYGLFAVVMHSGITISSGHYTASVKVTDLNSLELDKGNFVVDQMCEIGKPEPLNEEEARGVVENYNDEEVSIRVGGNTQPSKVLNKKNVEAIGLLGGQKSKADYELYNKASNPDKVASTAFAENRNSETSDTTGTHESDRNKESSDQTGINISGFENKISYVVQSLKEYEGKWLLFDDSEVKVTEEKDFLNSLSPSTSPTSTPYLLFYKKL
Sequence of Lysosomal acid glucosylceramidase (Homo sapiens) (P04062 whole entry, looked up): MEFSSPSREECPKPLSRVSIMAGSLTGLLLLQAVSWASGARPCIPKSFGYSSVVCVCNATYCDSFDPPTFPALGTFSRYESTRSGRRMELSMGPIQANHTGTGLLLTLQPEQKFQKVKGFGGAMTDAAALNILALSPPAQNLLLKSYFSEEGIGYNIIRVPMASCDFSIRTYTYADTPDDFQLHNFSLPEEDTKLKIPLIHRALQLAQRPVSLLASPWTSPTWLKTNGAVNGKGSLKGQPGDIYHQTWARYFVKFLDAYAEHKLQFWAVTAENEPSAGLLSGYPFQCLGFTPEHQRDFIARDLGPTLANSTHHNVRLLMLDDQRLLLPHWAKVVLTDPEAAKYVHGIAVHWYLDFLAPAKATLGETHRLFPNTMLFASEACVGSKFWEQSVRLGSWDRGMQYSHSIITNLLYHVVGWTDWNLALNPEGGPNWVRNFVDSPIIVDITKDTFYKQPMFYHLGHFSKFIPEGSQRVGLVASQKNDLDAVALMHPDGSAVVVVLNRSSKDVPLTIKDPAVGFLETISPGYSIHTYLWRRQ
Sequence of 3',5'-cyclic-AMP phosphodiesterase 4B (Homo sapiens) (Q07343 whole entry, looked up): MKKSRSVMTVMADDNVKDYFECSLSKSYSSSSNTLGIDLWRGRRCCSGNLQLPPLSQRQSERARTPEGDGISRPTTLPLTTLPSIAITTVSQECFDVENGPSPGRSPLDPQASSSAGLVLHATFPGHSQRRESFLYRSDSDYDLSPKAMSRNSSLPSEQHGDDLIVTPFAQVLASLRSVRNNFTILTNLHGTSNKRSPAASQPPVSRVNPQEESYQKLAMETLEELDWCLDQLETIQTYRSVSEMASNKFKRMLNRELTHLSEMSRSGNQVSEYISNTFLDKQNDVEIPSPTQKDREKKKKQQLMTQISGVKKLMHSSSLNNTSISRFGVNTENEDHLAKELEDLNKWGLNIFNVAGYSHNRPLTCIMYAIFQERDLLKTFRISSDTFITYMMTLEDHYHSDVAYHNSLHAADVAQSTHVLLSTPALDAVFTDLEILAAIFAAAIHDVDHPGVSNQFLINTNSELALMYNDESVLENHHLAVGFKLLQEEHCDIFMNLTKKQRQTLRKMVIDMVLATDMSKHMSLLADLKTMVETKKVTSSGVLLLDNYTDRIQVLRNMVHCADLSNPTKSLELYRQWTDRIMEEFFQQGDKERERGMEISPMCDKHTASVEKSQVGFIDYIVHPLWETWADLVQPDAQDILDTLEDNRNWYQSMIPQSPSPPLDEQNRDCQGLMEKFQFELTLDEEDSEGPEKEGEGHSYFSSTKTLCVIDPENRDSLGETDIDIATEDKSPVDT
Sequence of Dual specificity protein kinase CLK4 (Homo sapiens) (Q9HAZ1 whole entry, looked up): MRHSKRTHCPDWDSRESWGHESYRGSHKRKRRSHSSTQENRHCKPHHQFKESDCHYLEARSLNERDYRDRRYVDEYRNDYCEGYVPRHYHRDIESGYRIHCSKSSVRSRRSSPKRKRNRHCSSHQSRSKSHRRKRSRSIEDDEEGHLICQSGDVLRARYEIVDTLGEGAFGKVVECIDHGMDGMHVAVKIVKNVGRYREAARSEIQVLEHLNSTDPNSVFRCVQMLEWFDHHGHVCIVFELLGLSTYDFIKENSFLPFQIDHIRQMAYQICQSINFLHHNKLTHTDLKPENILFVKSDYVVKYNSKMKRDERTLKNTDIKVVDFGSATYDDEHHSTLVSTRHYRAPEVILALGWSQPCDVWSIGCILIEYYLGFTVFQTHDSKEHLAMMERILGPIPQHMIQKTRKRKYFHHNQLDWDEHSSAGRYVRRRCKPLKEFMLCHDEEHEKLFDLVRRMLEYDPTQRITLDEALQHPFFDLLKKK
Sequence of Cytochrome P450 1A2 (Homo sapiens) (P05177 whole entry, looked up): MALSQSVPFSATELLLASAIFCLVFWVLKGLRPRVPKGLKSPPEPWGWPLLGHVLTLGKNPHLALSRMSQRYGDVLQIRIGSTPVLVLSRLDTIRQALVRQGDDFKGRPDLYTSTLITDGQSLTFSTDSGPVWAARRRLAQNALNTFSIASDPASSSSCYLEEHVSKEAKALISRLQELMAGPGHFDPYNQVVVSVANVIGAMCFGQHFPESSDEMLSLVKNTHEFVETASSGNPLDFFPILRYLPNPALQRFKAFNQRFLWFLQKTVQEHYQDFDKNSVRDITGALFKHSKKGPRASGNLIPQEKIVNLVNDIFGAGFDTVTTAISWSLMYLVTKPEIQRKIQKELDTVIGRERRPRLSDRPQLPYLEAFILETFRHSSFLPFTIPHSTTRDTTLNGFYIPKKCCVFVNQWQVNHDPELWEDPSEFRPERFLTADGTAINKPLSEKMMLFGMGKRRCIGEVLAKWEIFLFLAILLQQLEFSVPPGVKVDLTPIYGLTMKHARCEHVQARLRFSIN
Sequence of Cytochrome P450 3A4 (Homo sapiens) (P08684 whole entry, looked up): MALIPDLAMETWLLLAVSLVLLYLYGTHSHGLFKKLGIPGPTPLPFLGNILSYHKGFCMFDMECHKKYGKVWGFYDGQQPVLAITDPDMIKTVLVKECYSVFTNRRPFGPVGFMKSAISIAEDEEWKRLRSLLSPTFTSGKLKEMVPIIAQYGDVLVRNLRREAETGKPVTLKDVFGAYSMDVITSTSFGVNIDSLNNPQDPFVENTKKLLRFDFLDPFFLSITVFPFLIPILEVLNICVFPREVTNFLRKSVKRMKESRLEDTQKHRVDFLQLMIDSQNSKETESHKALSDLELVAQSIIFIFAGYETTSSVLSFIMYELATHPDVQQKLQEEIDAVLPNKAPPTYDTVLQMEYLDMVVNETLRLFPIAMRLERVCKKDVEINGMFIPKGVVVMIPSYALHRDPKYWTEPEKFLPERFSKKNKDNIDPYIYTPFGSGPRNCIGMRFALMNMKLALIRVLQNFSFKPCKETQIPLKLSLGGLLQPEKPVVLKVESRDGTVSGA
Sequence of Cytochrome P450 2C19 (Homo sapiens) (P33261 whole entry, looked up): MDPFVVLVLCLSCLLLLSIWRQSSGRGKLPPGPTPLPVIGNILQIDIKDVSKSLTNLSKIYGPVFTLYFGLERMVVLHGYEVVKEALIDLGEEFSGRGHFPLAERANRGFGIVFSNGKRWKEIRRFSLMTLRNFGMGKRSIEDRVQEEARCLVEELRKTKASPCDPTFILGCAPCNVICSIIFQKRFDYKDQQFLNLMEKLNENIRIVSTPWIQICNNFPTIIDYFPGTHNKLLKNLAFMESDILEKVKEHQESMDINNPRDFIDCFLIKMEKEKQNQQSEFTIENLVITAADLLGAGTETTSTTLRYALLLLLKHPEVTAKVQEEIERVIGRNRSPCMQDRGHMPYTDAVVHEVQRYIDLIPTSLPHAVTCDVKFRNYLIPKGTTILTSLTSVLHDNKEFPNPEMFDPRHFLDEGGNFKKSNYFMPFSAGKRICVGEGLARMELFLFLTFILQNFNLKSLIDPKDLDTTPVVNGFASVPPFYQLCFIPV

As for `COc1ccc(CNc2cc(-c3cccc(C#N)c3)ncn2)c(OC)c1`, the Potency in [1] was > 11.4 µM (inactive); in [4], > 46 µM (inactive); in assay [5] it was > 46 µM (inactive). For the same compound, the activity change, negative = inhibition in [2] was -14.7% (inactive); in [7] it was 7.91% (inactive). The activity, negative = inhibition in assay [3] was -2.42% (inactive). For the same compound, the call in assay [6] was inactive. Also, the max response in assay [7] (setting [19]) came to 18.5%; in assay [7] (setting [20]), 23.9%. In addition, the Potency result in assay [8], in [9] and in assay [10] was “inactive” throughout.

For the compound `CN(C)Cc1ccccc1-c1cncnc1Nc1ccncc1`, the Potency in assay [1] is > 11.4 µM (inactive); in assay [4], > 46 µM (inactive); in [5], > 46 µM (inactive). The activity change, negative = inhibition in [11] was 10.2% (inactive); in assay [7], 4.9% (inactive). Also, the activity, negative = inhibition in assay [3] is 5.07% (inactive). Moreover, in assay [6], the outcome was inactive. For the same compound, the Potency result in assay [12], in [8], in assay [9] and in assay [10] was “inactive” throughout. The max response was 13.6% in assay [7] (setting [19]) and 17.6% in assay [7] (setting [20]).

For the compound `COc1cccc(-c2cncnc2NCc2ccccc2)c1`, the Potency in assay [1] is > 11.4 µM (inactive); in assay [13], 5.01 µM (active); in [4] it was > 46 µM (inactive); in assay [5] it was > 46 µM (inactive); in [14] it was 0.316 µM (active); in assay [16] it was 1.58 µM (active). The results for the activity change, negative = inhibition in assay [2], in assay [11] and in assay [7] were -17.1% (inactive), 1.11% (inactive) and 9.98% (inactive), respectively. The activity, negative = inhibition in [3] is -9.01% (inactive). The result in assay [6], in assay [17] and in assay [18] was inactive. Further, the Potency result in assay [12], in assay [15], in assay [9] and in assay [10] was “inactive” each time. Moreover, the max response was 12.4% in [7] (setting [19]) and 12.8% in [7] (setting [20]).

Take `COCCNc1ccnc(-c2ccccc2C(F)(F)F)n1`: the Potency is > 11.4 µM (inactive) in assay [1], 20 µM (active) in assay [13], > 46 µM (inactive) in assay [4] and > 46 µM (inactive) in assay [5]. Moreover, the results for the activity change, negative = inhibition in [11] and in assay [7] were 9.65% (inactive) and 3.61% (inactive), respectively. The activity, negative = inhibition in assay [3] is 8.97% (inactive). Besides, the outcome in assay [6] was inactive. Further, the Potency result in assay [12], in assay [8], in [9] and in assay [10] was “inactive” throughout. Moreover, the max response in [7] (setting [19]) was determined as 25.6%; in assay [7] (setting [20]) it was 29.2%.

Consider `COc1ccccc1-c1cncnc1Nc1ccc(F)cc1`, for which the Potency in [1] is > 11.4 µM (inactive); in assay [13], 7.94 µM (active); in [4] it was > 46 µM (inactive); in assay [5], > 46 µM (inactive); in assay [14] it was 0.158 µM (active); in [16], 5.01 µM (active). Further, the activity change, negative = inhibition in assay [2] is -12.4% (inactive); in assay [11], 1.41% (inactive); in [7] it was 10.5% (inactive). The activity, negative = inhibition in assay [3] is 4.34% (inactive). Further, the call in assay [6], in [17] and in [18] was inactive. Moreover, the Potency result in assay [12], in assay [15], in [9] and in assay [10] was “inactive” in each case. For the same compound, the max response was 9.46% in assay [7] (setting [19]) and 20.1% in assay [7] (setting [20]).

As for `COc1ccccc1-c1cncnc1-n1ccnc1`, the Potency in assay [1] was > 11.4 µM (inactive); in assay [13], 12.6 µM (active); in assay [4], > 46 µM (inactive); in assay [5], > 46 µM (inactive). Besides, the activity change, negative = inhibition in assay [2] was -7.86% (inactive); in [11], 1.61% (inactive); in assay [7], 7.28% (inactive). The activity, negative = inhibition in [3] is 10.2% (inactive). For the same compound, the result in [6], in [17] and in [18] was inactive. Besides, the Potency result in assay [12], in [14], in assay [9] and in assay [10] was “inactive” throughout. Besides, the max response is 19.4% in assay [7] (setting [19]) and 28.5% in assay [7] (setting [20]).
